Experimental data from ChEMBL document CHEMBL3988442, “University of Dundee, Small-Polar-MMV Screening Library” (2021).

Each molecule was assayed against AMP-activated protein kinase, AMPK (Homo sapiens) (UniProt P54646+O43741+P54619+Q9UGJ0+Q9Y478+Q13131+Q9UGI9) (assay: AMP-dependent Kinase enzyme assay. An in vitro enzyme assay that detects ADP turnover that is directly proportional to AMPK activity. This uses naive AMPK that is activated during the assay with MK-8722). Details: 30 µM.
Assay type: functional
Design: scale not given: direction of the effect not stated beside the values

Structure (SMILES)	Percent Effect
Cc1cc(C)n(C2CCN(C(=O)c3cn4ccsc4n3)C2)n1 (centres undefined)	-11.9%
CN(CCOc1ccccc1)C(=O)Nc1cccn(C)c1=O	-59.2%
O=C(c1cnnn1-c1ccccc1)N1CCCC(c2ccn[nH]2)C1 (centres undefined)	-5.43%
COCc1c(Br)cccc1NC(=O)N(C)CCO	-5.13%
COc1ccc(Cl)cc1CN(C)C(=O)CN1C(=O)OC[C@@H]1C(C)C	1.71%
COC(=O)c1ccoc1CN(C)CC(=O)NC1CC1	-3.6%
Cc1cccc(C(C)C)c1NC(=O)CN(C)C(C)c1nccs1 (centres undefined)	-7.09%
O=C(O)c1ccn(-c2ccccc2NC(=O)c2ccccc2Cl)n1	5.51%
Cc1oc(-c2ccco2)nc1CN1CCc2cncnc2C1	-10.6%
CN(Cc1csc(-c2ccccc2)n1)Cc1ncccc1C(=O)O	5.39%
CC(CN(C)Cc1cccc(-n2cccn2)c1)C(F)(F)F (centres undefined)	-9.02%
CN1CCCCC1Cc1nc2c(cc1C(N)=O)CCC2 (centres undefined)	-4.26%
CC(C)c1nnc(CN2CC(n3cccn3)C2)o1	-4.54%
O=C(COCC1CCCO1)N(Cc1cccnc1)c1ccc(F)cc1 (centres undefined)	-8.95%
Fc1ccc(N2CCCN(c3ccc(Cn4ccnc4)cn3)CC2)cc1	-3.34%
O=C(COc1cccc(Cl)c1)N1CCOCC(O)(CN2CCCC2)C1 (centres undefined)	6.36%
COC(=O)NCC(=O)N1CCCn2nc(CN3CC[C@H](F)C3)cc2C1	5.46%
O=C(Cn1cccn1)N1CCC(c2nnc(-c3ccsc3)o2)CC1	14%
O=C1NCCN2CCN(Cc3ccc(Cl)c(Cl)c3)CC12 (centres undefined)	-0.338%
